Assay [1] is described as follows: Viability qHTS for spleen associated tyrosine kinase inhibitor (SYKi) naive MV4-11 cells (AID 1963823). Further: nearly all actives have a fitted effect of over 40% in size. The following applies: MV4-11 AML viability, CellTiter-Glo luminescence, 72 h; series mostly up to 45 µM. The essentials:
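Read-out: CellTiter-Glo luminescence. Exposure: 72 hr, 37 C, 5% CO2, 95% humidity. Cells: MV4-11 without SYK inhibitor history, 500/well, qHTS format.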
In general terms: qHTS replaces the single test concentration by a dilution series.

Assay [2] is described as follows: Viability qHTS for spleen associated tyrosine kinase inhibitor (SYKi) drug resistant MV4-11 cells (AID 1963824). Further: nearly all actives have a fitted effect of over 35% in size. The note with it: SYKi-resistant MV4-11 viability, CellTiter-Glo, 72 h; series mostly up to 45 µM. The essentials: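 SYK-inhibitor-resistant MV4-11 AML cells were seeded at 500 per well onto compound and cultured 72 hours (37 °C, 5% CO2). CellTiter-Glo was then added, and after 10 min at room temperature, luminescence gave viability.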

Assay [3] in a line: Cellular viability qHTS for adrenocortical cancer (ACC) cell line NCI-H295R (AID 1963990). Further: nearly all actives have a fitted effect of over 60% in size. The note with it: CellTiter-Glo ATP luminescence, 48 h; series mostly up to 46.1 µM. The essentials:
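IC50 and maximal efficacy derive from four-parameter logistic modelling of titration curves, with reads scaled between DMSO-only wells (0%) and doxorubicin hydrochloride (100% inhibition). Compounds spanned up to 46 uM over 48 h.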

Several values for one entry are separate records, joined by “and”; a condition that tells them apart may be missing. Equal values may be shown once. Inconclusive results are not listed. Activity calls are given as the source filed them. The call rests on the fitted dose curve; in most records, active means well fitted curve in the direction sought with a large enough effect; inconclusive means small, poorly fitted or top-dose-only effect, or another doubt; inactive means no such curve, though single readings can be large; an effect the other way counts as inactive or inconclusive.
Potency means the concentration at half of the fitted maximal effect.

Regarding `Cn1cc(-c2ccc(-c3cncc(Cl)c3N3CCC4(CCNC4=O)CC3)cc2)cn1`, the values for the Potency in assay [1] and in assay [2] were 5.25 µM (active) and 1.48 µM (active), respectively. Further, in assay [3], the Potency result is “inactive”.

For `O=S(=O)(c1cccc2c(I)cccc12)N1CCCNCC1`, the Potency in assay [1] was 7.42 µM (active); in assay [2], 16.4 µM (active); in assay [3] it was 25.1 µM (active).

Regarding `Clc1ccc(-c2nc3sccn3c2/C=N/OCc2ccc(Cl)c(Cl)c2)cc1`, the Potency result in assay [1], in assay [2] and in assay [3] was “inactive” in each case.

As to `O=C(O)CCNC(=O)c1ccccc1`, the Potency entry in assay [1], in assay [2] and in assay [3] was “inactive” throughout.

Consider `CC(=O)OCC(=O)[C@@]1(O)[C@H](OC(C)=O)C[C@H]2[C@@H]3CCC4=CC(=O)C=C[C@]4(C)[C@@]3(F)[C@@H](O)C[C@@]21C`, for which the Potency entry in assay [1], in assay [2] and in assay [3] was “inactive” each time.

In the case of `c1ccc(CNCc2ccc(CN3CCCNCCNCCCNCC3)cc2)nc1`, the Potency result in assay [1], in assay [2] and in assay [3] was “inactive” in each case.

Consider `CCc1cc(S(=O)(=O)O)c2cc(C(C)C)cccc1-2`, for which the Potency result in assay [1], in assay [2] and in assay [3] was “inactive” throughout.

As to `CCCC(CCC)C(=O)Nc1ccn([C@@H]2O[C@H](CO)[C@@H](O)C2(F)F)c(=O)n1`, the Potency in assay [1] was 0.411 µM (active); in assay [2], 0.58 µM (active). Also, the Potency entry in assay [3] is “inactive”.

On to `N#C/C(=C1/SC[C@@H](c2ccc(Cl)cc2Cl)S1)n1ccnc1`, for which the Potency in assay [1] is 11.9 µM (active); in assay [2], 13.3 µM (active). In addition, in assay [3], the Potency entry was “inactive”.

On to `Cc1ccc(NS(=O)(=O)c2cccc(C#N)c2)c2[nH]cc(C#N)c12`, for which the Potency in assay [1] is 0.166 µM (active); in assay [2], 0.235 µM (active); in assay [3] it was 0.112 µM (active).

Consider `CC(C)[C@H]1C(=O)N[C@@H](CCCN=C(N)N)C(=O)NCC(=O)N[C@@H](CC(=O)O)C(=O)N[C@H](Cc2ccccc2)C(=O)N1C`, for which the Potency entry in assay [1], in assay [2] and in assay [3] was “inactive” in each case.

Turning to `N#Cc1ccc(-c2c(-c3ncn[nH]3)sc(N3CCOCC3)c2C#N)c(F)c1`, the Potency in assay [1] is 3.26 µM (active) and 3.32 µM (active); in assay [2] it was 2.06 µM (active) and 5.9 µM (active); in assay [3], 4.47 µM (active).

On to `Cc1c(NC(=O)c2cccnc2)c(=O)n(-c2ccccc2)n1C`, for which the Potency entry in assay [1], in assay [2] and in assay [3] was “inactive” in each case.

Turning to `CCCS(=O)(=O)c1nc(NC2CC2)cc(-c2ccc3c(ccn3C3CC(C)(C)NC(C)(C)C3)c2)n1`, the results for the Potency in assay [1], in assay [2] and in assay [3] were 1.75 µM (active), 1.11 µM (active) and 2.18 µM (active), respectively.

In the case of `CCCCCCCCCCOCC(O)CN` (stereo not drawn), the results for the Potency in assay [1], in assay [2] and in assay [3] were 23.7 µM (active), 26.6 µM (active) and 18.4 µM (active), respectively.

For `CN1CCCN(C(c2ccccc2)c2ccc(Cl)cc2)CC1` (stereo not drawn), the figures for the Potency in assay [1], in assay [2] and in assay [3] were 21.1 µM (active), 16.8 µM (active) and 23.1 µM (active), respectively.

`CCCCCCCOc1ccc(CCC(N)(CO)CO)cc1C(F)(F)F`: the figures for the Potency in assay [1], in assay [2] and in assay [3] were 7.42 µM (active), 8.33 µM (active) and 10 µM (active), respectively.

Regarding `NC(=O)c1cnc2[nH]ccc2c1NC1C2CC3C[C@H]1CC(O)(C3)C2` (stereo partly drawn), the Potency is 0.105 µM (active) in assay [1] and 0.468 µM (active) in assay [2]. Moreover, the Potency entry in assay [3] is “inactive”.

In the case of `O=C(/C=C/c1ccc2ccc(C(F)(F)F)cc2n1)c1ccncc1`, the figures for the Potency in assay [1], in assay [2] and in assay [3] were 0.934 µM (active), 0.934 µM (active) and 4.47 µM (active), respectively.

In the case of `O=c1[nH]sc2cc(Cl)ccc12`, the Potency result in assay [1] and in assay [2] was “inactive” in each case. For the same molecule, the Potency in assay [3] is 3.26 µM (active).

For `Cc1c[nH]c(/C=C2\C(=O)Nc3ccccc32)c1CCC(=O)O`, the Potency is 0.468 µM (active) in assay [1]; 1.16 µM (active) and 1.32 µM (active) in assay [2]. Besides, the Potency result in assay [3] was “inactive”.

Consider `Cc1nc(NC(=O)N2CCCC2C(N)=O)sc1-c1ccnc(C(C)(C)C(F)(F)F)c1` (stereo not drawn), for which the Potency in assay [1] is 18.6 µM (active); in assay [2] it was 9.2 µM (active); in assay [3] it was 12.6 µM (active).

With `N#C/C(=C(/N)Sc1ccc(N)cc1)c1ccccc1C(F)(F)F`, the Potency in assay [1] was 10.5 µM (active); in assay [2] it was 7.42 µM (active). In assay [3], the Potency result is “inactive”.

As for `CN1CCN(Cc2ccc(Nc3ncc(Cl)c(Nc4ccccc4S(=O)(=O)N(C)C)n3)cc2)CC1`, the Potency in assay [1] is 0.006 µM (active); in assay [2], 0.0096 µM (active); in assay [3] it was 0.237 µM (active).

As for `O=C(O)Cn1c(C(=O)Nc2nc(-c3ccccc3Cl)cs2)cc2ccccc21`, the Potency result in assay [1], in assay [2] and in assay [3] was “inactive” in each case.

For `C=CC[C@@H]1/C=C(\C)C[C@H](C)C[C@H](OC)[C@H]2O[C@@](O)(C(=O)C(=O)N3CCCC[C@H]3C(=O)O[C@H](/C(C)=C/[C@@H]3CC[C@@H](O)[C@H](OC)C3)[C@H](C)[C@@H](O)CC1=O)[C@H](C)C[C@@H]2OC`, the Potency was 18.6 µM (active) in assay [1] and 14.8 µM (active) in assay [2]. Besides, the Potency result in assay [3] is “inactive”.

On to `Cc1cccc(/C=N/Nc2cc(N3CCOCC3)nc(OCCc3ccccn3)n2)c1`, for which the Potency is 1.32 µM (active) in assay [1], 0.296 µM (active) in assay [2] and 28.2 µM (active) in assay [3].

Turning to `C=C1C(=O)O[C@H]2C[C@H](C)C(/C=C/C(C)=O)=CC[C@H]12`, the results for the Potency in assay [1], in assay [2] and in assay [3] were 1.18 µM (active), 0.934 µM (active) and 7.94 µM (active), respectively.

As to `CCN(CC)CCOc1ccc(/C(=C(\Cl)c2ccccc2)c2ccccc2)cc1`, the Potency was 9.44 µM (active) and 8.2 µM (active) in assay [1]; 10.6 µM (active) and 10.3 µM (active) in assay [2]; 7.31 µM (active) in assay [3].

Turning to `Cc1[nH]c(/C=C2\C(=O)Nc3ccc(F)cc32)c(C)c1C(=O)NCCN1CCCC1`, the Potency in assay [1] is 51.7 nM (active) and 14.4 nM (active); in assay [2], 73.1 nM (active) and 32.3 nM (active); in assay [3], 10.1 µM (active).

For the molecule `Cn1cc(-c2cnn3c(N)c(Br)c(C4CCCNC4)nc23)cn1` (stereo not drawn), the Potency in assay [1] is 0.291 µM (active); in assay [2], 0.461 µM (active). Further, in assay [3], the Potency result is “inactive”.

The values are drawn from PubChem BioAssay (NCATS).
